HCMV inh: human cytomegalovirus inhibition; HFF cells, HCMV-luciferase reporter, 72 h; hits give low values; AID 1259415; activity change, negative = inhibition, % at 57.5 µM; 4.5% of 410,000 active; in the data active = activity change below about -60%; inconclusive = no clear call, values can overlap the other calls; inactive = above about -39%
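Inhibition of viral replication was scored as loss of reporter luminescence in HFFs infected with HCMV-luciferase (MOI 1 PFU/cell) for 72 h; compounds tested at 2 doses, normalized to buffer and Salinomycin controls.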
Marburg entry inh: Marburg virus entry inhibition. Marburg virus pseudotyped entry inhibition, cell reporter. Potency, µM (series often up to 37.8 µM), without a hit: at the highest dose activity change, negative = inhibition, most hits filed as inhibitors. 1.8% of 300,000 active; calls by dose curve; tested in HEK293 cells; also: potency is read from the fitted curve at half-maximal effect
FMDV inh: blocks foot and mouth disease virus; FMDV antiviral cell-based qHTS; 1.2% of 410,000 active; Potency, µM (top dose mostly 57.9 µM), for inactives: at the top dose activity change, negative = inhibition, actives largely listed as inhibitors; calls by dose curve; tested in HEK293T cells; also: read-out not given here; potency is read from the fitted curve at half-maximal effect; nearly all actives have a fitted effect of over 45% in size
VACV mCherry inh: inhibitors of vaccinia virus infection (mCherry reporter signal). Vaccinia virus mCherry reporter infection, fluorescence. Potency, µM (highest dose often 36.5 µM), for the others: at the highest dose activity change, negative = inhibition, most hits filed as inhibitors. 0.63% of 310,000 active; calls by dose curve; tested in A549 cells; also: potency is read from the fitted curve at half-maximal effect; nearly all actives have a fitted effect of over 35% in size
Vaccinia Venus: inhibitors of vaccinia virus (Venus reporter) | Vaccinia virus Venus reporter expression, fluorescence | Potency, µM (highest dose often 36.5 µM), without a hit: at the top dose activity change, negative = inhibition, most hits filed as inhibitors | 0.46% of 330,000 active | AID 720580; calls by dose curve; tested in A549 cells; also: potency is read from the fitted curve at half-maximal effect; nearly all actives have a fitted effect of over 30% in size
Lassa entry inh: Lassa virus entry inhibition | Lassa virus pseudotype entry inhibition, cell reporter | Potency, µM (top dose mostly 37.9 µM), for the others: top-dose activity change, negative = inhibition, hits mostly inhibitors | 1.2% of 300,000 active; calls by dose curve; tested in HEK293 cells; also: potency is read from the fitted curve at half-maximal effect; nearly all actives have a fitted effect of over 50% in size
Active calls of the source: *; i = inactive; ? = inconclusive; / = no result shown; + = active, no number; [ ] = remark or other dose. Sampled rows, rich in hits. Any-hit rate of the full collection: about 6.5%. % is scaled to controls: 0 for no effect and ±100 for the full control effect.

SMILES	HCMV inh	Marburg entry inh	FMDV inh	VACV mCherry inh	Vaccinia Venus	Lassa entry inh
Cc1ccc(C(c2nnnn2Cc2cccs2)N2CCN(Cc3ccc4c(c3)OCO4)CC2)cc1 (centres undefined)	2.0	?	15.9%	-20.1%	-28.9%	11.2µM*
Cc1ccc(C(=O)N/C(=C\c2ccc(-c3cccc([N+](=O)[O-])c3)o2)C(=O)NCCCN(C)C)cc1	-39.5	?	-7.7%	?	?	?
COCCNc1nc(-c2cc3ccccc3o2)cs1	84.2	?	0.0%	-22.9%	-17.8%	3.98µM*
CN(Cc1cccc(-c2ccncc2)c1)C(=O)Oc1ccccc1Cc1ccccc1	/	/	22.4µM*	2.0%	-21.3%	/
O=C(c1ccc(S(=O)(=O)N2CCCCCC2)cc1)N1CCN(Cc2ccccc2)CC1	-14.4	/	?	/	/	/
Cc1ccccc1Nc1c(-c2ccccn2)nc2ccccn12	-97.8*	/	?	/	/	/
O=C1C(N2CCOCC2)=C(n2nnc3ccccc32)C(=O)c2ccccc21	-100.4*	7.94µM*	10µM*	?	?	?
COc1cccc([C@@H]2C(C#N)=C(N)Oc3cc(C)[nH]c(=O)c32)c1OC	/	-1.0%	/	/	/	/
CC1=C[C@@H](COCc2ccccc2)O[C@@]2(C1)C(=O)Nc1cccc(Br)c12	/	8.6%[14.2 µM]	/	/	/	?
CN(c1ccc(-c2csc(NC(=O)CCCc3nc4ccccc4c(=O)[nH]3)n2)cc1)S(C)(=O)=O	-19.5	/	35.5µM*	-8.6%	-20.1%	/
C[C@@H]1N[S+](=O)([O-])c2cc(Cl)ccc2O[C@H]1c1ccccc1	/	/	/	/	/	2.3%[46.1 µM]
CC[C@H](C)[C@@H](CN[C@H](C)CNC)NCCC(c1ccccc1)c1ccccc1	-97.0*	/	-25.5%	?	?	/
COc1ccc(C)cc1NC(=O)c1ccc(S(=O)(=O)N2CCCCC2)cc1	?	-2.6%[46.1 µM]	-13.2%	?	-0.7%	8.3%[46.1 µM]
COc1cc(S(=O)(=O)NC2CCSc3ccccc32)ccc1NC(C)=O (centres undefined)	-28.3	10.5%[46.1 µM]	4.1%	-13.6%	-7.6%	11.2%[46.1 µM]
CCN1CCCc2cc(CN(CCN3CCOCC3)C(=S)Nc3cccc(OC)c3)ccc21	-20.3	/	-4.0%	/	/	/
COc1cccc(NC(=O)N2CCc3nc(Nc4ccc(C(C)C)cc4)ncc3C2)c1	-68.6*	/	-13.7%	-2.2%	?	/
CN(CC1COc2ccccc2O1)C(=O)c1ccc(Cl)c(S(=O)(=O)N2CCCCCC2)c1 (centres undefined)	?	/	1.7%	/	/	/
COC(=O)c1ccc([C@@H]2C[C@H]3CN(Cc4cccnc4)C(=O)[C@]34CCCN24)cc1	-27.9	23.2%[46.1 µM]	-12.6%	-6.9%	-5.0%	-1.8%
CCC(NC(=O)C1(C)CC1(Br)Br)c1ccc(C)cc1 (centres undefined)	-72.2*	-6.8%	-20.1%	/	-26.1%	0.4%
COc1ccc(Nc2nc(NCc3ccco3)nc(N3CCOCC3)n2)cc1	?	2.82µM*	-19.8%	i	-23.5%	-0.9%
O=C(Nc1cccc(S(=O)(=O)N2CCCCCC2)c1)c1cc(=O)c2ccccc2o1	-4.6	?	20µM*	-29.0%	-24.0%	-7.1%
CC(C)(C)c1ccc(NC(=O)COC(=O)c2ccc(NS(=O)(=O)c3ccc(F)c(F)c3)cc2)cc1	-18.1	?	?	-0.8%	?	12.6µM*
O=C(OCc1cccc(F)c1)c1ccc2c(=O)n3c(nc2c1)CCC3	0.0	19.5%[46.1 µM]	-5.0%	5.3%	-7.5%	2.5%
O=c1c2ccccc2cnn1-c1ccc(Br)cc1	227.6	?	0.5%	/	-7.3%	?
CCCCN(C)C(=O)c1sc(=O)n(Cc2c(C)cccc2C)c1C	-61.2*	/	-7.9%	i	-0.1%	/
SMILES	HCMV inh	Marburg entry inh	FMDV inh	VACV mCherry inh	Vaccinia Venus	Lassa entry inh
CCC(C)c1ccc(N(C(=O)c2ccco2)C(C(=O)NC2CCCC2)c2cccnc2)cc1 (centres undefined)	2.4	?	21.8%	i	-18.3%	?
COC(=O)[C@]1(C)CCC[C@@]2(C)C3CC[C@@]4(C)C[C@]3(CCC21)CC(=O)N4 (some centres undefined)	-8.2	/	?	i	-23.9%	/
COc1ccc(-n2cc(C(=O)c3ccccc3O)cn2)cc1	60.9	?	-51.1%	-10.3%	-6.9%	3.98µM*
C[C@@H]1CCc2cc(F)cc3c(O)c(C(=O)NC[C@H]4CCCO4)c(=O)n1c23	/	-22.0%[46.1 µM]	/	/	/	/
O=S(=O)(O)c1cc(O)c2c(O)c(N=Nc3cc(Cl)ccc3O)c(S(=O)(=O)O)cc2c1	/	?	12.6µM*	491.2%	421.0%	?
COc1cc2ncnc(NCc3ccc(C)cc3)c2cc1OC	0.1	?	-13.1%	-12.4%	-14.6%	-5.7%
COc1ccc(CCNc2nc(-c3sc(C)nc3C)cs2)cc1OC	-29.2	?	25.1µM*	/	/	?
COc1ccccc1CN1CC(C(=O)NCc2nc3ccccc3n2C)CCC1=O (centres undefined)	-64.3*	-14.8%	-6.5%	i	-14.3%	0.7%
O=C(COc1ccc(Br)cc1)Nc1ccc([N+](=O)[O-])cn1	-31.1	12.3%	7.9%	/	-10.5%	3.8%
Cc1ccc(N2CC(C(=O)Nc3nccs3)CC2=O)cc1Cl (centres undefined)	-91.2*	3.9%	11.3%	/	/	-2.1%
C=CCC[C@H](Cc1ccc(F)cc1)C(=O)OC[C@H](Cc1c[nH]c2ccccc12)NC(=O)[C@@H](CC=C)CC(=O)N(CCO)Cc1ccccc1	81.1	/	39.8µM*	?	11.2µM*	/
COc1ccccc1-c1cnn(C(C)(C)C(=O)NCc2ccccc2Br)c1	10.7	/	/	/	/	/
Cc1oc(-c2ccc(C(=O)Nc3cccc(C(F)(F)F)c3)cc2)nc1CSc1ccccc1	-98.1*	/	?	?	?	-15.1%[46.1 µM]
Cc1cc(NC(=O)c2ccc(OCC3CCCO3)cc2)ccc1Br (centres undefined)	-80.6*	/	-19.1%	-27.3%	-29.6%	/
CN(C)c1ncc2nc(-c3cccs3)c(=O)n(CCC#N)c2n1	/	/	-16.7%	/	/	/
Cc1ccc(NC(=S)/N=C(\N)Nc2nc(C)c3cc(C)ccc3n2)c(C)c1	-86.3*	?	-18.7%	i	?	14.9%
CC1CCc2sc(C(=O)N/N=C/c3ccc(O)cc3)cc2C1 (centres undefined)	-63.9*	/	8.9%	?	-18.3%	/
Cc1ccc(S(=O)(=O)N2CCOCC2)cc1NC(=O)COC(=O)CCc1c[nH]c2ccccc12	-11.1	7.6%	-11.9%	-12.7%	-4.6%	4.8%
O=S(=O)(c1ccc2ccccc2c1)N1CCN(c2nc(-c3ccccc3)nc3ccccc23)CC1	/	/	/	-12.7%	-16.5%	/
CCc1cccc2sc(N3CCN(C(=O)c4ccc([N+](=O)[O-])o4)CC3)nc12	/	5.01µM*	?	?	?	?

Assay outcomes as filed in PubChem BioAssay.
